Compounds with a hit are over-represented: about 3.5% of the library has one in this group of screens.
HSP90 inh: blocks HSP90-mediated luciferase refolding in reticulocyte lysate; Rabbit reticulocyte lysate, luciferase refolding luminescence, 3 h; 0.91% of 290,000 active; AID 1789; inhibition, % at 5.6 µM;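 active = inhibition above the screen-wide mean plus 3 SD, computed separately per campaign, cut at about 16% in these data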;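 also: inhibitors lower the luminescence because luciferase stays unfolded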
TWEAK-Fn14 inh: TWEAK-Fn14 signaling inhibition; 2% of 360,000 active; inhibition, % at 10 µM; TWEAK-stimulated Fn14 reporter cells, luciferase luminescence, 8 h; in the data active = inhibition above about 50%
TROY NFkB inh: TROY signaling inhibition | Q293 LMP1-TROYcd NF-kB luciferase reporter, 4 h | inhibition, % at 10 µM | 0.98% of 360,000 active | AID 1347056;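 active = compounds whose plate-normalised and pattern-corrected inhibition of the luciferase reporter signal at the single screening dose is 50% or more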
TRAIL sens C8: caspase-8 TRAIL sensitization; inhibition (viability loss, TRAIL sensitization), % at 10 µM; 1% of 360,000 active; NB7+C8 cells + TRAIL, ATPlite viability luminescence; AID 624354;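 active = compounds causing at least 50% loss of cell viability in the single-dose screen, relative to plate controls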
Platelet DG rel: modulates dense granule release in human platelets; human platelet-rich plasma, SFLLRN dense granule ATP release, luminescence; inhibition, %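 (compounds screened at 7.5 µM in platelet-rich plasma)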; 0.22% of 300,000 active;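 active = mean replicate score, as percent of positive control, at or above 50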
PPC-1+TRAIL kill: PPC-1 cancer cell killing with TRAIL present | PPC-1 cells + TRAIL, ATPLite viability luminescence | 0.41% of 220,000 active | cell killing (% activity), % at 4 µM or 5 µM | AID 1443;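 active = cell killing above 50% in the first pass at 4 µM, then a duplicate retest at 5 µM averaging 50% or more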
Hits are given with their value; – = inactive; · = no result given.

SMILES	HSP90 inh	TWEAK-Fn14 inh	TROY NFkB inh	TRAIL sens C8	Platelet DG rel	PPC-1+TRAIL kill
Cn1cccc1/C=N/n1c(-c2ccccc2)n[nH]c1=S	–	–	–	–	–	–
O=c1c(Cl)c(Cl)cnn1Cc1nnc(-c2ccc(Cl)cc2)o1	–	86	52	–	–	–
CC(C)(C)c1ccc(C(=O)NNc2ncccc2-n2cccc2)cc1	–	–	53	–	–	–
Cc1ccc(NC(=O)c2ccc(Cl)cc2Cl)cc1O	–	–	–	–	–	–
COc1ccc(NS(=O)(=O)c2cccc(NC(=O)c3ccc(Cl)nc3)c2)cc1	–	70	–	–	–	–
c1ccc(CNc2nc(NCCOc3ccccc3)c3sccc3n2)cc1	·	–	–	–	·	·
CC(=O)CSc1nc2cc3c(cc2cc1C#N)OCCO3	–	84	–	67	–	–
O=C1c2cccc3c([N+](=O)[O-])ccc(c23)C(=O)N1c1nccs1	–	–	–	53	–	–
COC(=O)C(NC(=O)C(NC(=O)C1CCC(C)CC1)C(C)C)C(C)C (centres undefined)	·	–	–	–	–	·
COc1ccc([C@@H]2C=C(C(=O)O)O[C@H](OCCCCO)C2)cc1	·	–	–	–	–	–
O=C1CCCCCC(=O)[C@H](O)C[C@H](c2ccccc2)O1	·	–	–	–	·	·
CCCCn1c(N)c(N(C)C(=O)c2c(C)nn(-c3ccccc3)c2C)c(=O)[nH]c1=O	·	–	–	–	·	·
COc1cc(/C=C2/C(=O)c3cccc([N+](=O)[O-])c3C2=O)c(Br)cc1O	–	57	–	–	·	–
Oc1cccc(NC(=S)Nc2ccc(SC(F)F)cc2)c1	–	–	–	–	–	–
Cc1cc(N2CCOCC2)ccc1/C=C\[N+](=O)[O-]	–	70	50	–	–	–
COc1ccc(CCn2c(=S)[nH]c3cc(C(=O)NCc4ccco4)ccc3c2=O)cc1OC	–	52	–	–	–	–
Cc1ccccc1NS(=O)(=O)c1cc(C(=O)Nc2cccc([N+](=O)[O-])c2)ccc1C	–	67	59	–	–	–
CC1CCC(C(C)C)C(OC(=O)COC(=O)c2cccn2C)C1 (centres undefined)	–	–	–	–	·	–
CN(CCOc1ccccc1)C(=O)c1ccc2c(c1)OCO2	·	–	–	–	·	·
Oc1cccc2c(NC(=S)Nc3ccc(SC(F)F)cc3)cccc12	–	60	64	–	–	–
CCN(CC)S(=O)(=O)c1ccc2c(c1)nc(SCC(=O)NC1CC1)n2-c1ccccc1OC	–	61	·	–	–	–
CCOC(=O)C1(CC2CCCCO2)CCN(Cc2ccccc2-c2ccco2)CC1 (centres undefined)	–	–	–	–	–	–
O=C(NCCCN1CCOCC1)c1cccnc1SCc1ccccc1Cl	–	–	–	–	–	–
c1ccc(Nc2nnc(-c3cccnc3)s2)cc1	–	51	–	53	–	·
COC(=O)c1cc(C(=O)OCC(=O)NC(=O)NCc2ccccc2)cc([N+](=O)[O-])c1	·	–	–	–	·	·
SMILES	HSP90 inh	TWEAK-Fn14 inh	TROY NFkB inh	TRAIL sens C8	Platelet DG rel	PPC-1+TRAIL kill
O=C1C(c2ccncc2)=C(O)c2ccccc21	16.4	–	–	53.9	–	–
COc1cccc(C2=Cc3ccc(F)cc3C(CC(C)=O)N2c2ccc(C#CC3(O)CCCCC3)cc2)c1 (centres undefined)	·	65	–	–	·	·
O=C1c2cc([N+](=O)[O-])ccc2-c2cc(Br)c(N=C(NO)C(F)(F)F)cc21	·	–	79	–	·	·
O=S(=O)(Nc1ccncc1)c1ccc(Cl)c(Cl)c1	–	–	–	–	–	·
COc1ccccc1CNS(=O)(=O)c1c(C(=O)N2CCCCCC2)c(C)n(C)c1C	–	–	–	–	–	·
O=C(Nc1ccc(C2SCCS2)cc1)c1ccccc1	–	–	–	–	–	–

Screens from PubChem.
